Measurements from PubChem BioAssay AID1569 (National Center for Advancing Translational Sciences (NCATS), 2009).
Records with an inconclusive call do not appear. Calls of active or inactive are those of the source. The call rests on the fitted dose curve; in most records, active means well fitted inhibition curve with a large enough effect; inconclusive means small, poorly fitted or top-dose-only effect, or effect the other way, or another doubt; inactive means no such curve, though single readings can be large or run the other way.

test: Confirmation Concentration-Response Assay for lipid storage modulators; conditions: Drosophila S3 cells, lipid droplet BODIPY/CellTracker ratio, 18-24 h; series mostly up to 46.1 µM; further: nearly all actives have a fitted effect of over 80% in size
How it was run: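 Cells at 5,000/well received compound as a titration plus oleic acid (added as 400 uM solution) and were incubated 18–24 h at 24 °C. BODIPY 493/503 lipid signal and CellTracker Red cell count were read by 488-nm laser-scanning cytometry. Activity was normalised to 20 uM Triacsin C.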
Potency means the concentration at half of the fitted maximal effect.

Potency, active:
COc1ccc(/C=C(\NC(=O)c2cccs2)C(=O)Nc2ccc(C)cc2)cc1OC 0.141 µM
O=C(O[C@H]1[C@H](Cc2ccccc2)NS(=O)(=O)[C@H]2C[C@@H]3C=C[C@]12O3)c1ccc([N+](=O)[O-])cc1 28.1 µM
COc1ccc(-c2cnc(SCC(=O)Nc3nc(C(C)(C)C)cs3)n2Cc2ccco2)cc1 0.705 µM
OCCNc1c2ccccc2nc2c(F)c(F)c(F)c(F)c12 8.65 µM
CCOc1ccc(CCNC(=O)COC(=O)c2c(C)nn(-c3ccccc3)c2C)cc1OCC 1.58 µM
COC(=O)c1ccccc1NC(=O)c1ccc(C#N)cc1 1.12 µM [activator]
Cc1cc(Nc2ccccc2)nc(NCc2ccccc2)n1 11.2 µM
CCC(C)(C)NC(=O)C(c1ccc(OC)cc1)N(CCOC)C(=O)CCC(=O)Nc1nccs1 (configuration not stated) 19.9 µM
COc1ccc(CCn2ccc(O)c(Cc3c(F)cccc3Cl)c2=O)cc1OC 0.434 µM
Cc1ccc(C(C(=O)NC2CCCCC2)N(Cc2ccco2)C(=O)Cc2c[nH]c3ccccc23)o1 (configuration not stated) 4.45 µM
O=C1c2ccccc2C(=O)c2c(Nc3ccc(CCO)cc3)ccc(O)c21 25 µM
COc1cccc(C(=O)O[C@@H]2[C@H](Cc3ccccc3)NS(=O)(=O)[C@H]3C[C@@H]4C=C[C@]23O4)c1 11.2 µM
CCOC(=O)C1CCN(C(=O)C2(NC(=O)Nc3ccccc3C)CCCCC2)CC1 2.5 µM
Cc1ccc(C(NC(=O)C2CCCCC2)c2c(O)ccc3ccccc23)cc1 (configuration not stated) 17.7 µM
CC1CCN(C(=O)C2(NC(=O)Nc3cccc(F)c3)CCCCC2)CC1 7.91 µM
COc1ccc2c(c1)c1nnc(SCC(=O)N3C(C)CCCC3C)nc1n2C (configuration not stated) 3.53 µM
COc1ccc(OC)c(NC(=O)CSc2ncnc3c2cnn3-c2ccccc2Cl)c1 1.77 µM
CCCOc1ccc(Cc2c(Cl)nc(SC)nc2NC)cc1 14.1 µM
CCN(CC)S(=O)(=O)c1cccc(NC(=O)CNc2cccc(S(=O)(=O)N3CCCC3)c2)c1 1.99 µM
c1ccc(-c2csc3ncnc(NCC4COc5ccccc5O4)c23)cc1 (configuration not stated) 1.99 µM
CCOC(=O)C1CCN(C(=O)C2(NC(=O)Nc3ccc(F)cc3F)CCCCC2)CC1 1.77 µM
COc1ccc(/C=C\C(=O)NCc2ccc3[nH]c(C)cc3c2)cc1OC 4.45 µM
Cc1cccc(NC(=O)CNC(=O)C23CC4CC(CC(Cl)(C4)C2)C3)n1 3.15 µM
CCN(CC)C(=O)c1sc2nc(-c3cccs3)cc(-c3cccs3)c2c1N 7.91 µM
O=C(NC1CCCc2c1cnn2-c1ccc(F)cc1F)c1ccccn1 (configuration not stated) 0.0112 µM
Cc1cc(C(=O)NC2CCCc3c2cnn3-c2ccccc2F)nc(C)n1 (configuration not stated) 1.41 µM
O=C(CSc1nnc2c(n1)[nH]c1ccccc12)Nc1cccc(S(=O)(=O)N2CCOCC2)c1 15.8 µM
CCC1CCCCN1C(=O)c1cc(COc2ccc3ncccc3c2)on1 (configuration not stated) 4.34 µM

Potency, inactive:
CCOc1ccc(CCNC(=O)COC(=O)c2ccc(S(C)(=O)=O)cc2)cc1OCC
CCOc1ccc(CCNC(=O)CN2C(=O)NC3(CCCCC3C)C2=O)cc1OCC (configuration not stated)
COc1ccc(CCNC(=O)C(Sc2ccccn2)c2ccccc2)cc1OC (configuration not stated)
COc1ccc(CCNC(=O)c2cc3sc(Cl)cc3n2C)cc1OC
CC(=O)N1CCN(C(=O)C2(NC(=O)Nc3ccc(C)cc3)CCCCC2)CC1
Cc1cnc(NC(=O)CSc2ncc(-c3ccccc3)n2Cc2ccco2)s1
COc1ccc(CCNC(=O)CC2SC(N)=NC2=O)cc1OC (configuration not stated)
Cc1cc(C(=O)O[C@H]2[C@H](Cc3ccccc3)NS(=O)(=O)[C@H]3C[C@@H]4C=C[C@]23O4)ccc1[N+](=O)[O-]
CCc1ccc(CN(C)C(=O)c2ccc3c(=O)n4c(nc3c2)CCC4)cc1
